# Test results published in article PMC7862700, “An all-to-all approach to the identification of sequence-specific readers for epigenetic DNA modifications on cytosine”.
# How the values were obtained:
# Assay in all cases: DAPPL (digital affinity profiling via proximity ligation, sequencing); 10 mM Tris-HCl pH 7.5, 50 mM NaCl, 1 mM DTT, 4% glycerol, room temperature, 30 min; GST-TFs on glutathione beads, 16-mer random dsDNA library, 0.1% formaldehyde crosslink after washing; high values mean tight binding
# Details in all cases: protein: recombinant; tags: N-terminal GST; dsDNA, one strand shown
# ELK1 = biological target: T1, ELK1 (Homo sapiens, UniProt P19419 1-428)
# T1 sequence: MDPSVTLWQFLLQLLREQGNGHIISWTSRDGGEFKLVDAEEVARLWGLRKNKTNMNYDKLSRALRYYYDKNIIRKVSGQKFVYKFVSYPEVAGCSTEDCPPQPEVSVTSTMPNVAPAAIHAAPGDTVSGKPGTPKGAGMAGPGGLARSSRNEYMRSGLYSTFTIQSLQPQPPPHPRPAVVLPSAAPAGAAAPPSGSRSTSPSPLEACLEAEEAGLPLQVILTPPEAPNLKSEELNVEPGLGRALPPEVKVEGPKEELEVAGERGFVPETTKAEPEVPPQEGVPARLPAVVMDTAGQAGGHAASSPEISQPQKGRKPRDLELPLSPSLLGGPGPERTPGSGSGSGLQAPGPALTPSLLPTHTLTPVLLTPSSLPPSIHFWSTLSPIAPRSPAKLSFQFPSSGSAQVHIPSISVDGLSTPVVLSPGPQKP
# Summary of the method: (§1)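 Yeast served to express human transcription factors as GST fusions, which were then captured on glutathione beads and labelled with DNA barcodes. Pooled with a tag-only sample, they were incubated with 200 nmole of a 16-mer random double-stranded DNA library for 30 min at room temperature in Tris/NaCl/DTT/glycerol buffer, washed, crosslinked with 0.1% formaldehyde, ligated by proximity, amplified by PCR and sequenced. Dividing each hexamer's read frequency for a factor by its frequency for the tag-only sample gives the binding signal.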
# ELF1 = ELF1 (Homo sapiens, UniProt P32519 1-619)
# Summary of the method: as §1
# SPIB = SPIB (Homo sapiens, UniProt Q01892 1-262)
# Summary of the method: as §1
# ELK4 = biological target: T2, ELK4 (Homo sapiens, UniProt P28324-2 1-405)
# T2 sequence: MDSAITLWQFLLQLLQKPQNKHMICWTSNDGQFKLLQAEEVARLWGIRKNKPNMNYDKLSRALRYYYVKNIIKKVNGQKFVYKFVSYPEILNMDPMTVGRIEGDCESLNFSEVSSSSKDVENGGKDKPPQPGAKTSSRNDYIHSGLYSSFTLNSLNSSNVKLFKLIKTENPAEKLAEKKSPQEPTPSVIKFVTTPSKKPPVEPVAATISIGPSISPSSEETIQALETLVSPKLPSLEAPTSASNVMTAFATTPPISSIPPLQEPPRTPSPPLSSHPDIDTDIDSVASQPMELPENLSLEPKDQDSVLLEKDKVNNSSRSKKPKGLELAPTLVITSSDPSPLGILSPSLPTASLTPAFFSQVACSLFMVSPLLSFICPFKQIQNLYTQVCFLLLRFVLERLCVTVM
# Summary of the method: as §1
# ETV1 = ETV1 (Homo sapiens, UniProt P50549 1-477)
# Summary of the method: as §1
# ERF = biological target: T3, ERF (Homo sapiens, UniProt P50548 1-548)
# T3 sequence: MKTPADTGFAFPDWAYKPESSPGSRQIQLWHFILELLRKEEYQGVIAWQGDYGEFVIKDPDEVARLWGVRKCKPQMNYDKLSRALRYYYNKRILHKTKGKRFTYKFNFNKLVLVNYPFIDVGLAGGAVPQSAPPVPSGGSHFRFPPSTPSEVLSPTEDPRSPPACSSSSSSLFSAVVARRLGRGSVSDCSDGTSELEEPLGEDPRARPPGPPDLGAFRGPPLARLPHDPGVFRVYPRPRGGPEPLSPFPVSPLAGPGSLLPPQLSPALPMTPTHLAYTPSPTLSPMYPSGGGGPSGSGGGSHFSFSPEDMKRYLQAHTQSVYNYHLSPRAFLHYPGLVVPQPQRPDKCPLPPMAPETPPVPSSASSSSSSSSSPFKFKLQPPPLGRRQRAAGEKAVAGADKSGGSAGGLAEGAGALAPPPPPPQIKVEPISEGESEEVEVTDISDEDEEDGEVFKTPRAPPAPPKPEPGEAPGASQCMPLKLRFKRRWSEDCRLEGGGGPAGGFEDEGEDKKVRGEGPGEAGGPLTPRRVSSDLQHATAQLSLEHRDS
# Summary of the method: as §1
# ERG = biological target: T4, ERG (Homo sapiens, UniProt P11308 1-479)
# T4 sequence: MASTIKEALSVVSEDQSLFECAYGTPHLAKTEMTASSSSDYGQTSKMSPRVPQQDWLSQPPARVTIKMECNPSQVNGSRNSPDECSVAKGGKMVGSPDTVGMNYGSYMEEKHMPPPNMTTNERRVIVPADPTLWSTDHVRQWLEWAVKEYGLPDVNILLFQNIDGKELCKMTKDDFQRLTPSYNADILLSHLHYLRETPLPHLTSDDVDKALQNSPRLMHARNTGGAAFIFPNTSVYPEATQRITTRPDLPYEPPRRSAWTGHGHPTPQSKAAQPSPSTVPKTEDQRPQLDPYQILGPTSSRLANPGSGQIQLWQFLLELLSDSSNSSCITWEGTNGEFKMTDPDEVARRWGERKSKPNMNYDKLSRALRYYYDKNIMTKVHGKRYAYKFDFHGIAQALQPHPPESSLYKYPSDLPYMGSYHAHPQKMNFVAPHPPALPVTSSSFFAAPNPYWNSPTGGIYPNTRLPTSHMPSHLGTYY
# Summary of the method: as §1
# ETV3 = biological target: T5, ETV3 (Homo sapiens, UniProt P41162-2 1-143)
# T5 sequence: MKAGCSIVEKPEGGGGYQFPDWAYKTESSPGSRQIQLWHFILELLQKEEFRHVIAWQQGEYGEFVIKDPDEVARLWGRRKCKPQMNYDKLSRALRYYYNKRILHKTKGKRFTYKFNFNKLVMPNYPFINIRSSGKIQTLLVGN
# Summary of the method: as §1
# SPIC = biological target: T6, SPIC (Homo sapiens, UniProt Q8N5J4 1-248)
# T6 sequence: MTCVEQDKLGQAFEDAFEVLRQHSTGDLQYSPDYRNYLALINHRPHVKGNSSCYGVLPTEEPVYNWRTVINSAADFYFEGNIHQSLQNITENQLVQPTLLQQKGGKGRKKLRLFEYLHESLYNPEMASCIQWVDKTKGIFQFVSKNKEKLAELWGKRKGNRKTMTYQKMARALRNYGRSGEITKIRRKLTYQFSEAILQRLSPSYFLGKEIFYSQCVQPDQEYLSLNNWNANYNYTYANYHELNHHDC
# Summary of the method: as §1
# ELF3 = biological target: T7, ELF3 (Homo sapiens, UniProt P78545 1-371)
# T7 sequence: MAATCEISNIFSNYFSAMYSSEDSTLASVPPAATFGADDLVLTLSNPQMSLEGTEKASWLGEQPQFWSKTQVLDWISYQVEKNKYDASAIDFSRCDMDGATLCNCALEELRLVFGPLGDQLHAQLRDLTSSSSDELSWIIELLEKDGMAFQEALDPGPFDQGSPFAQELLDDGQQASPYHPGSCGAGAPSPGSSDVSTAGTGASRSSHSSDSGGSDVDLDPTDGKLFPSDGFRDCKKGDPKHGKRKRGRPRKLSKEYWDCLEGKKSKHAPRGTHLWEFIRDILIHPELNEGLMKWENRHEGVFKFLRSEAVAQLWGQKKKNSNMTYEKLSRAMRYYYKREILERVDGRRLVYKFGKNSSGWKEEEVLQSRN
# Summary of the method: as §1
# ETV7 = biological target: T8, ETV7 (Homo sapiens, UniProt Q9Y603 1-341)
# T8 sequence: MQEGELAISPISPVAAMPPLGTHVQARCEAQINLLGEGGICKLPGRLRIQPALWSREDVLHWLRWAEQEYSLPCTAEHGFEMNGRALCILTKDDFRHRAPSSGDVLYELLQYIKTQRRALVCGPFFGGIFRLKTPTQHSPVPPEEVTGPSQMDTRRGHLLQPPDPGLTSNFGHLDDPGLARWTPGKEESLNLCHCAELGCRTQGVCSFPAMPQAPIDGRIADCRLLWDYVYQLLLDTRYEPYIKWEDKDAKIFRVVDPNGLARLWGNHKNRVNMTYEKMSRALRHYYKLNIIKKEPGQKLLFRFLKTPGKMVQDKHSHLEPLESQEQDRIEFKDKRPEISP
# Summary of the method: as §1
# ETV6 = ETV6 (Homo sapiens, UniProt P41212 1-452)
# Summary of the method: as §1
# EHF = biological target: T9, EHF (Homo sapiens, UniProt Q9NZC4 1-300)
# T9 sequence: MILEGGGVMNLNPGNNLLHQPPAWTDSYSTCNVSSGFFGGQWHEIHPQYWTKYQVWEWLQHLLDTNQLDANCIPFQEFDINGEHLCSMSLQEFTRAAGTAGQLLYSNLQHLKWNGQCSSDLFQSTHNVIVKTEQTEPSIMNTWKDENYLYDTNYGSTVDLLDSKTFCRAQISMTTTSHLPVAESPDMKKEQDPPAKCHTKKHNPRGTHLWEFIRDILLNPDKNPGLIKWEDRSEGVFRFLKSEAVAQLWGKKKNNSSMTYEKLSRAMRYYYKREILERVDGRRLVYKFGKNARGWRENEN
# Summary of the method: as §1
# ETV2 = biological target: T10, ETV2 (Homo sapiens, UniProt O00321 1-342)
# T10 sequence: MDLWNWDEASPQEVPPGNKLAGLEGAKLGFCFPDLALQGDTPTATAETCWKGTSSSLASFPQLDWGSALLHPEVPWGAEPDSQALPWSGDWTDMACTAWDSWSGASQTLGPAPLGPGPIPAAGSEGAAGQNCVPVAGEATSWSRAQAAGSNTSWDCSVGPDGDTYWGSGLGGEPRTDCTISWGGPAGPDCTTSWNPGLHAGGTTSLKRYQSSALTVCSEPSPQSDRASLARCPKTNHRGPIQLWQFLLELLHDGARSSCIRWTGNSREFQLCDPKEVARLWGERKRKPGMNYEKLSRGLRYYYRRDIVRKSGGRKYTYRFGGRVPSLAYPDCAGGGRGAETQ
# Summary of the method: as §1
# ETV1, sequence (P50549 whole entry): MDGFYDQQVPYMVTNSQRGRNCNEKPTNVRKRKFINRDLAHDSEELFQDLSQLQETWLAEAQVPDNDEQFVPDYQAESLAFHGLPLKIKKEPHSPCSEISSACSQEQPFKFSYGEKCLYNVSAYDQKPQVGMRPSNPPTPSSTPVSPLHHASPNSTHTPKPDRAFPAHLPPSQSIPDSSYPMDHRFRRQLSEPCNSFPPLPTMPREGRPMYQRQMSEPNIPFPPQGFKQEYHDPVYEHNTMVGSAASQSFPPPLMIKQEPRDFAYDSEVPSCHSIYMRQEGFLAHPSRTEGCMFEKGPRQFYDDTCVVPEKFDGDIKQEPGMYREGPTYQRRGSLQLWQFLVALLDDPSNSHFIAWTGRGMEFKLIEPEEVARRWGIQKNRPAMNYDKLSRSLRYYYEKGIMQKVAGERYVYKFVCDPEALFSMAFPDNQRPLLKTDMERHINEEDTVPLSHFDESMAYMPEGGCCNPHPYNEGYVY
# SPIB, sequence (Q01892 whole entry): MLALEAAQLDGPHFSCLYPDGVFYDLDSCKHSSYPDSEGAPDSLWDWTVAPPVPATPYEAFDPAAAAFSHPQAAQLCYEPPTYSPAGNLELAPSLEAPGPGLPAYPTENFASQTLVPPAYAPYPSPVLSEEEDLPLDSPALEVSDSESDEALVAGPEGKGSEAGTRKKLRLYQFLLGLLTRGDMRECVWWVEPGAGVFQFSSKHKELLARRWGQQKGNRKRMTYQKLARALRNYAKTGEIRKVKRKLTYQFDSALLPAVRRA
# ELF1, sequence (P32519 whole entry): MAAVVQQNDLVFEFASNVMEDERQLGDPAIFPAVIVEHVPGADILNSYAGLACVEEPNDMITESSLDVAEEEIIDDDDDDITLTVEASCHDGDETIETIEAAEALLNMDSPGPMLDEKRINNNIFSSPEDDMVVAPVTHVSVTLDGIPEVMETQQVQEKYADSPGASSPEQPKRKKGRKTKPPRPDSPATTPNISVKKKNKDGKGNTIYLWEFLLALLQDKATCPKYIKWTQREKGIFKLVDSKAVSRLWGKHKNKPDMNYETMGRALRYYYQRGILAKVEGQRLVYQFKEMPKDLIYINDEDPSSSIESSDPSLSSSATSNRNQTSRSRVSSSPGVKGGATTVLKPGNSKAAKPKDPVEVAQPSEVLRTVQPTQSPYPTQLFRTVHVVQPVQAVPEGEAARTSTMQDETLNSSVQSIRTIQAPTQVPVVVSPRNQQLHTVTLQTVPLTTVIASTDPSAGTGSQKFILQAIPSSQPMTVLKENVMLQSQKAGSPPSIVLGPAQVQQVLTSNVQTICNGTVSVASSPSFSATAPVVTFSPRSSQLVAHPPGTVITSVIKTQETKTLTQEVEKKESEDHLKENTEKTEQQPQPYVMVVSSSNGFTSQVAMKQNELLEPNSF
# ETV6, sequence (P41212 whole entry): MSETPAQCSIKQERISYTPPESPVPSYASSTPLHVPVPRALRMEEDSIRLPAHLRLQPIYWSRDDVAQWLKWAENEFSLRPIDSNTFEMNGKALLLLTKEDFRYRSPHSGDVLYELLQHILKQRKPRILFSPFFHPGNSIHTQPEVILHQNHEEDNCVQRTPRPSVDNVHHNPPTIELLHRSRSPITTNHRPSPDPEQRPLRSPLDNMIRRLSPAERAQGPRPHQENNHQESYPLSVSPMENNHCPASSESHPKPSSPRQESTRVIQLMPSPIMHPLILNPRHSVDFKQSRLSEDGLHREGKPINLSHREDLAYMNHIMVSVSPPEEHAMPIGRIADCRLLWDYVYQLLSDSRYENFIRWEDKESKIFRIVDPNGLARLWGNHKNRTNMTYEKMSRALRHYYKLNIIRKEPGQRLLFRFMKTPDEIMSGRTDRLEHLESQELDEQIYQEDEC
sequence,measurement,setting,value
GTACCA,binding signal,ELK1,"1.04 fold enrichment (6-mer frequency, TF over GST control)"
same,binding signal,ELF1,"1.01 fold enrichment (6-mer frequency, TF over GST control)"
same,binding signal,SPIB,"1.02 fold enrichment (6-mer frequency, TF over GST control)"
same,binding signal,ELK4,"1.09 fold enrichment (6-mer frequency, TF over GST control)"
same,binding signal,ETV1,"1 fold enrichment (6-mer frequency, TF over GST control)"
same,binding signal,ERF,"1.04 fold enrichment (6-mer frequency, TF over GST control)"
GTCCGG,binding signal,ERG,"1.03 fold enrichment (6-mer frequency, TF over GST control)"
same,binding signal,ETV1,"1 fold enrichment (6-mer frequency, TF over GST control)"
same,binding signal,ETV3,"1.05 fold enrichment (6-mer frequency, TF over GST control)"
AAACAG,binding signal,SPIC,"1.12 fold enrichment (6-mer frequency, TF over GST control)"
same,binding signal,ELK4,"1.04 fold enrichment (6-mer frequency, TF over GST control)"
same,binding signal,ELF3,"1.01 fold enrichment (6-mer frequency, TF over GST control)"
same,binding signal,ETV7,"1.04 fold enrichment (6-mer frequency, TF over GST control)"
same,binding signal,ETV3,"1.01 fold enrichment (6-mer frequency, TF over GST control)"
same,binding signal,ETV6,"1.03 fold enrichment (6-mer frequency, TF over GST control)"
GGATAC,binding signal,ERG,"1.09 fold enrichment (6-mer frequency, TF over GST control)"
same,binding signal,EHF,"1.01 fold enrichment (6-mer frequency, TF over GST control)"
same,binding signal,SPIB,"1 fold enrichment (6-mer frequency, TF over GST control)"
same,binding signal,ETV2,"1.01 fold enrichment (6-mer frequency, TF over GST control)"
same,binding signal,ETV1,"1.06 fold enrichment (6-mer frequency, TF over GST control)"
same,binding signal,ETV3,"1 fold enrichment (6-mer frequency, TF over GST control)"
